Measurements reported in PubChem BioAssay (Tox21).
The source made the active and inactive calls. A call without a number means that no potency is given here. Calls follow the shape of the dose curve; as a rule, active = well fitted activation curve with a large enough effect in the repeat runs; inconclusive = weak or mixed curves; inactive = flat fitted curve, though single readings scatter.

biological target: KiSS-1 receptor (Homo sapiens) (UniProt Q969F8); assay: Human kisspeptin (KISS1R) small molecule agonists, calcium flux assay in KISS1R-HEK293 cells (AID 1920064); details: KISS1R-HEK293, calcium flux fluorescence, agonist; series mostly up to 76.8 µM
Sequence (Q969F8 whole entry, looked up): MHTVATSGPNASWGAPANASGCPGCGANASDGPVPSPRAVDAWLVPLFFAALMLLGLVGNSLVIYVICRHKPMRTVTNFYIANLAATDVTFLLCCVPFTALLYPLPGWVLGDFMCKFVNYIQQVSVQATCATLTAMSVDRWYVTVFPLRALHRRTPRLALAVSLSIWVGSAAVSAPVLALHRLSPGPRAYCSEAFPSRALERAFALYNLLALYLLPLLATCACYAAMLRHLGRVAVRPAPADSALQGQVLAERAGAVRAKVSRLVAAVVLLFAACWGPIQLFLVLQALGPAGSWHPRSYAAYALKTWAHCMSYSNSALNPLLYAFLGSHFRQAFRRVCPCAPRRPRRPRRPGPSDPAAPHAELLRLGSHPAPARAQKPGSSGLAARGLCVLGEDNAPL
Source text: National Center for Advancing Translational Sciences [NCATS]
Division of Preclinical Innovation [DPI]
U.S. Environmental Protection Agency [EPA]
National Institutes of Environmental Health Sciences [NIEHS]
National Toxicology Program [NTP]
U.S. Food and Drug Administration [FDA]
Kisspeptin and its receptor KISS1R play key roles in mammalian reproduction due to their involvement in the onset of puberty and control of the hypothalamic-pituitary-gonadal axis such as regulates GnRH release from the hypothalamus. The kisspeptin/KISS1R system also plays a direct role in peripheral organs (including the ovary, testis, uterus, and placenta) and is implicated in reproductive diseases such as miscarriage and polycystic ovary syndrome (PCOS). Abnormal KISS1R activity is associated with abnormal puberty, infertility, endometriosis, and hormone-dependent tumors. The KISS1 receptor (KISS1R, also called GPR54), a G-protein-coupled receptor (GPCR), acts (through phospholipase C) to increase intracellular inositol trisphosphate and then release intracellular calcium stores. Cell-based KISS1R-HEK293 assay is using HEK293 cells that have been genetically engineered to express the human KISS1R, which activity can be measured by calcium signaling. A compound/drug can activate (agonist) KISS1R that can be monitored by levels of intracellular calcium.
KISS1R-HEK293 cells developed by Codex Corp contain human KISS1R gene, which was stably integrated into HEK 293 cells. The compound activation can be detected by fluorescence intensity via calcium flux assay. This cell line has been used to screen the Tox21 10K compound library to identify agonists of KISS1R.
KISS1R-Hek293 cells were dispensed at 1500 cells/4uL/well in 1536-well black wall/clear bottom plates using a multidrop dispenser. After the assay plates were incubated at a 37 C/5% CO2 incubator for 18 hours, 4 microL of Calcium Dye Solution was added to each well. The plates were incubated at 37 C for 1 hour. And then 23 nL of compounds dissolved in DMSO, positive controls, or DMSO only was transferred to the assay plate by a pin tool station. The fluorescence intensity in the plates was measured using FDSS 7000EX kinetic plate reader with a filter set of Ex/Em=480/540 for 3 min at 1 sec intervals. Each test compound was measured at 15 concentrations and in triplicates.

Compound	Potency
O=C(O)Cc1ccccc1Nc1c(Cl)cccc1Cl	inactive
O=c1[nH]cnc2c1ncn2[C@H]1CC[C@@H](CO)O1	inactive
CC(C)Cc1ccc(C(C)C(=O)O)cc1 (stereo not given)	inactive
CCCCCCCCC	inactive
CCC[C@H](N[C@@H](C)C(=O)N1[C@H](C(=O)O)C[C@@H]2CCCC[C@@H]21)C(=O)OCC	inactive
CCc1cccc(O)c1	inactive
CC(=O)Oc1ccc(C)cc1	inactive
CC(=O)OCC(COC(C)=O)OC(C)=O	inactive
O=C(c1ccccc1)C(O)c1ccccc1 (stereo not given)	inactive
CCn1cc(C(=O)O)c(=O)c2ccc(C)nc21	inactive
O=C1CCCCCCCCCCCN1	inactive
C/C=C(C)/C=C/C=C(C)C	inactive
CCCCOCCO	inactive
O=CCc1ccccc1	inactive
C=CCc1ccc(OC)c(OC)c1	inactive
O=C(O)CS	inactive
F[B-](F)(F)F	inactive
O=C(O)c1cccc([N+](=O)[O-])c1	inactive
Cc1cc(C(C)(C)C)c(O)c(C(C)(C)C)c1	inactive
CC1(C)O[C@@H]2C[C@H]3[C@@H]4C[C@H](F)C5=CC(=O)CC[C@]5(C)[C@H]4[C@@H](O)C[C@]3(C)[C@]2(C(=O)CO)O1	inactive

Compound	Potency
NC(N)=NC(N)=NCCc1ccccc1	inactive
Cc1cc(=O)oc2cc(O)ccc12	inactive
CCOC(=O)/C=C\C(=O)OCC	inactive
CCc1cccc(CC)c1N	inactive
Clc1cc(Cl)c(Cl)cc1Cl	inactive
Cc1ccc([N+](=O)[O-])c(C)c1	inactive
O=S(=O)(O)c1ccc2ccccc2c1	inactive
CCC(C)C=O (stereo not given)	inactive
NC(=O)OCC(COC(N)=O)c1ccccc1	inactive
CC(=O)CCC(=O)O	inactive
O=C(Nc1ccccc1SSc1ccccc1NC(=O)c1ccccc1)c1ccccc1	inactive
C=C1C2CCC(C2)C1(C)C (stereo not given)	inactive
CC(=O)/C=C/C1=C(C)CCCC1(C)C	inactive
CCN(CCN)c1cccc(C)c1	inactive
COCC(C)N (stereo not given)	inactive
O=C(O)c1ccc(O)cc1	inactive
CC(=O)Oc1ccccc1C(=O)O	inactive
CCCCCCCC(=O)OCC(O)CO (stereo not given)	inactive
c1ccc2c(c1)c1cccc3ccc4cccc2c4c31	inactive
c1ccc2ccccc2c1	inactive
